Our source for the growth inhibition, inhibition and outcome values is PubChem BioAssay.

Experiment [1] is described as follows: antimalarial activity against Dd2 strain (AID 2302;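 active = growth inhibition above 50% at the single 2 µM test dose, taken to imply half-maximal potency below 2 µM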;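 also: 0% = DMSO untreated growth and 100% = chloroquine plus artemisinin killed control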). Particulars: P. falciparum Dd2 in RBCs, LDH growth readout, 72 h; at 2 µM; active compounds read high.
A short description of experiment [2]: HepG2 cytotoxicity, primary screen, cytotoxicity control for P. falciparum antimalarial project, cell-based, ATP luminescence (AID 2303;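 active = inhibition above 50%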;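 also: 0% = DMSO wells and 100% = digitonin-killed cells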). Particulars: HepG2 viability, 24-48 h, at 10 µM, active compounds read high.
The target in experiment [3] is L-lactate dehydrogenase (Plasmodium falciparum (isolate CDC / Honduras)) (UniProt Q27743). Put plainly: PfLDH activity inhibition – cell lysate, 3D7 strain, counter-screen for P. falciparum growth inhibition project (AID 2304).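 Also: 0% = vehicle and 100% = reference inhibitor.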 Particulars: P. falciparum 3D7 crude extract, LDH APAD/NBT absorbance; at 2 µM; active compounds read high.
Experiment [4] is described as follows: inhibition of 3D7 malaria parasite growth – strain 3D7 (AID 2306).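 Also: 0% = DMSO wells and 100% = chloroquine plus artemisinin control wells.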 Particulars: P. falciparum 3D7 erythrocytic growth, LDH absorbance, 72 h; at 2 µM; active compounds read high.
For experiment [5], the target named is Calcium-dependent protein kinase 1 (Plasmodium falciparum (isolate 3D7)) (UniProt P62344). Nature of the experiment: PfCDPK1 kinase inhibitors, biochemical, TCAMS library (AID 1159585; cut-off not given, nearly all actives have IC50 up to about 0.98 µM;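 also: inhibitors leave more ATP so luminescence rises with inhibition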). The settings on record: recombinant PfCDPK1, Kinase-Glo ATP depletion luminescence. (Kinase-Glo measures the ATP left after a reaction by luminescence.)
In experiment [6] the target is Plasmodium falciparum protein kinase 6 (PK6, PF3D7_1337100) (UniProt Q8IDW1). Nature of the experiment: PfPK6 kinase inhibitors, biochemical, TCAMS library (AID 1159586). Particulars: recombinant PfPK6, Kinase-Glo ATP depletion luminescence.
Experiment [7] concerns the target Protein kinase 7 (PK7), Plasmodium falciparum 3D7 (PF3D7_0213400) (UniProt Q7YTF7). Put plainly: inhibition of Plasmodium PK7 catalytic activity – biochemical, TCAMS antimalarial set, Kinase-Glo luminescence (AID 1159587). The settings on record: recombinant PfPK7, Kinase-Glo ATP depletion luminescence.
For experiment [8], the target named is Calcium-dependent protein kinase 4 (Plasmodium falciparum (isolate 3D7)) (UniProt Q8IBS5). Nature of the experiment: PfCDPK4 kinase inhibitors, biochemical, TCAMS library (AID 1159588; cut-off not given, nearly all actives have IC50 up to about 0.91 µM). Particulars: recombinant PfCDPK4, Kinase-Glo ATP depletion luminescence.

Unmarked numbers belong to inactive results. For some of these results: Results with a measured potency or affinity are listed apart. Calls of active or inactive are those of the source. Unless noted, no rule for the calls is given here.

Calcium-dependent protein kinase 4 (Plasmodium falciparum (isolate 3D7)), sequence (Q8IBS5 whole entry, looked up): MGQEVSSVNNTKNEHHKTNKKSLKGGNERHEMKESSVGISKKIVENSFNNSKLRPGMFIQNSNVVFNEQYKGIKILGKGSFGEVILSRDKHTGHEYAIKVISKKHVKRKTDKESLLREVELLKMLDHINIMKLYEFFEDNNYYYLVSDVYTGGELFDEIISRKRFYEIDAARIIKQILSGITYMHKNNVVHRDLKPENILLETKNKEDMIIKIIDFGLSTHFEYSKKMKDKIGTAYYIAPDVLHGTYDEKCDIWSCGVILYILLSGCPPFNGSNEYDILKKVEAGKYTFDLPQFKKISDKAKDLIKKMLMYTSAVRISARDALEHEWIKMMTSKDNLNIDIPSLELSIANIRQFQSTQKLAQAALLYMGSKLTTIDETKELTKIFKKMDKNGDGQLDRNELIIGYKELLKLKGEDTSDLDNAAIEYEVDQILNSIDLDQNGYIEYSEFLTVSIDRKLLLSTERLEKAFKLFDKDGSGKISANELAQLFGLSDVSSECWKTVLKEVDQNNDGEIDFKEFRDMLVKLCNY
L-lactate dehydrogenase (Plasmodium falciparum (isolate CDC / Honduras)), sequence (Q27743 whole entry, looked up): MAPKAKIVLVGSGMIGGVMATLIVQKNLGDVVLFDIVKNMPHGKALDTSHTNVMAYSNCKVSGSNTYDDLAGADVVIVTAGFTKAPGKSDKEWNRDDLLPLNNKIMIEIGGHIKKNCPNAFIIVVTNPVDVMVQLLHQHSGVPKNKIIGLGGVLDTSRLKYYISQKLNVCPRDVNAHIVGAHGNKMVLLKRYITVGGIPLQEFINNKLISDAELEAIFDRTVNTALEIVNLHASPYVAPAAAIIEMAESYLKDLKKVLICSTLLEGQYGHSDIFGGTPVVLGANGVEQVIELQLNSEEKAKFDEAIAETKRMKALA
Protein kinase 7 (PK7), Plasmodium falciparum 3D7 (PF3D7_0213400), sequence (Q7YTF7 1-343): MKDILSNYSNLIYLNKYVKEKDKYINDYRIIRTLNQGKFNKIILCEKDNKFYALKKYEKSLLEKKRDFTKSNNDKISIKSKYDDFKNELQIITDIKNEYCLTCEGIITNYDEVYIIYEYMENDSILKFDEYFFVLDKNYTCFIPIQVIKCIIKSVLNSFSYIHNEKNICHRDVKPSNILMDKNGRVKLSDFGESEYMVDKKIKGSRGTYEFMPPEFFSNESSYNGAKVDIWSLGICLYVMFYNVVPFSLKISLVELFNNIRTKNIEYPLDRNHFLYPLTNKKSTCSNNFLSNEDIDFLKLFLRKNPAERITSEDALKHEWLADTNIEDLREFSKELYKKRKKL
Plasmodium falciparum protein kinase 6 (PK6, PF3D7_1337100), sequence (Q8IDW1 1-305): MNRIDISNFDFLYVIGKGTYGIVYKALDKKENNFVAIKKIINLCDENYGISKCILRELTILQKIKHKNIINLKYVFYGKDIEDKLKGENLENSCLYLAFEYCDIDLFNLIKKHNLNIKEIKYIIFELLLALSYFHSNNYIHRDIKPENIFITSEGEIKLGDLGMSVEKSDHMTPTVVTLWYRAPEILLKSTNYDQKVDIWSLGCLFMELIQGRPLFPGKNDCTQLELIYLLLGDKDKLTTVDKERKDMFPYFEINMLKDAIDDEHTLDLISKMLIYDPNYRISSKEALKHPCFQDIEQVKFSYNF
Calcium-dependent protein kinase 1 (Plasmodium falciparum (isolate 3D7)), sequence (P62344 whole entry, looked up): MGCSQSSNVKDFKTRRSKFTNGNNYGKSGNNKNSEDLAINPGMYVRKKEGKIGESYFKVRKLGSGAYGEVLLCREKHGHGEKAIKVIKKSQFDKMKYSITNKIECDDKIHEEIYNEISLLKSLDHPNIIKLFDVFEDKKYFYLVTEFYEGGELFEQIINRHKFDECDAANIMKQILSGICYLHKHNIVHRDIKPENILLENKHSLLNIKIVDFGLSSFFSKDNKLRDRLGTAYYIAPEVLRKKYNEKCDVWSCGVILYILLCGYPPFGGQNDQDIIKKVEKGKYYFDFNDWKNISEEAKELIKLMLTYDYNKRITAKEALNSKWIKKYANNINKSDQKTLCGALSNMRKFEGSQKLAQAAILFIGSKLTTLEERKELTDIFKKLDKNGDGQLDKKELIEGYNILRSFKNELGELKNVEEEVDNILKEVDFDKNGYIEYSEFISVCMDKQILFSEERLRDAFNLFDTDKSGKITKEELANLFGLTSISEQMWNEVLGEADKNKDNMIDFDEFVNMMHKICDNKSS

As to `O=C(c1cccc(-c2noc(C(F)(F)F)n2)c1)N1CCN(c2ccncc2)CC1`, the growth inhibition in experiment [1] was 56% (active); in experiment [4], 90% (active). For the same compound, the inhibition – broadly, the change of the read-out against control, counted positive when it falls – in experiment [2] is 14%; in experiment [3] it was 3%. The result in experiment [5], in experiment [6], in experiment [7] and in experiment [8] was inactive.
As to `O=C(Cn1c(CCc2cccc(F)c2F)cc(=O)c2ccccc21)N(CCN1CCCCC1)Cc1ccc(-c2ccc(C(F)(F)F)cc2)cc1`, the figures for the growth inhibition in experiment [1] and in experiment [4] were 59% (active) and 101% (active), respectively. Besides, the inhibition in experiment [2] is 9%; in experiment [3], -6%. The result in experiment [5], in experiment [6], in experiment [7] and in experiment [8] was inactive.
With `O=C(Nc1cccnc1)c1cc(C(=O)Nc2cccnc2)cc([N+](=O)[O-])c1`, the growth inhibition in experiment [1] and in experiment [4] was 100% (active) throughout. Besides, the results for the inhibition in experiment [2] and in experiment [3] were -12% and -2%, respectively. For the same compound, the result in experiment [5], in experiment [6], in experiment [7] and in experiment [8] was inactive.
With `Cc1ccc(NS(=O)(=O)c2ccc(C(C)N3CCC(N4CCCCC4)CC3)cc2)cc1C` (stereo not given), the figures for the growth inhibition in experiment [1] and in experiment [4] were 82% (active) and 97% (active), respectively. Also, the inhibition in experiment [2] is 66% (active); in experiment [3], -2%. The outcome in experiment [5], in experiment [6], in experiment [7] and in experiment [8] was inactive.
Regarding `CCCc1ccccc1Nc1nc(C)cc(N(CC)CCCN2CCCCC2)n1`, the growth inhibition was 49% in experiment [1] and 98% (active) in experiment [4]. For the same compound, the inhibition in experiment [2] is 27%; in experiment [3], -3%. Moreover, the result in experiment [5], in experiment [6], in experiment [7] and in experiment [8] was inactive.
`Clc1ccc2c(NN=Cc3cccs3)ccnc2c1`: the growth inhibition in experiment [1] is 96% (active); in experiment [4], 100% (active). The values for the inhibition in experiment [2] and in experiment [3] were -4% and 2%, respectively. Further, the result in experiment [5], in experiment [6], in experiment [7] and in experiment [8] was inactive.
For `Cc1[nH]c(C)c(-c2ccc(-c3ccc(OC(F)(F)F)cc3)nc2)c(=O)c1Cl`, the growth inhibition in experiment [1] and in experiment [4] was 95% (active) each time. Also, the inhibition in experiment [2] is 11%; in experiment [3], -6%. For the same compound, the outcome in experiment [5], in experiment [6], in experiment [7] and in experiment [8] was inactive.
`COc1ccc(C2CC(=O)C3=C(C2)NC(C)=C(C(=O)OC(C)C)C3c2ccccc2F)cc1OC` (stereo not given): the growth inhibition in experiment [1] was 99% (active); in experiment [4], 100% (active). For the same compound, the inhibition in experiment [2] is 14%; in experiment [3] it was 0%. Besides, the outcome in experiment [5], in experiment [6], in experiment [7] and in experiment [8] was inactive.
On to `O=c1cc(NCCCNCc2cc3ccccc3s2)[nH]c2ccccc12`, for which the growth inhibition in experiment [1] is -3%; in experiment [4], 89% (active). For the same compound, the inhibition in experiment [2] is 3%; in experiment [3], -1%. For the same compound, the outcome in experiment [5], in experiment [6], in experiment [7] and in experiment [8] was inactive.
With `O=C(Nc1cccc(-c2ccc(NCCCN3CCCC3)nc2)c1)c1ccccc1`, the growth inhibition in experiment [1] is 21%; in experiment [4], 100% (active). Besides, the inhibition was 22% in experiment [2] and 4% in experiment [3]. Besides, the outcome in experiment [5], in experiment [6], in experiment [7] and in experiment [8] was inactive.
With `CCN(CC)CCN(Cc1ccc(-c2ccc(C(F)(F)F)cc2)cc1)C(=O)Cn1c(CCc2ccccc2F)nc(=O)c2ccccc21`, the figures for the growth inhibition in experiment [1] and in experiment [4] were 54% (active) and 95% (active), respectively. The figures for the inhibition in experiment [2] and in experiment [3] were 39% and -1%, respectively. For the same compound, the result in experiment [5], in experiment [6], in experiment [7] and in experiment [8] was inactive.
In the case of `COc1cc(-c2cc(-c3ccc(S(C)(=O)=O)cc3)cnc2N)ccc1O`, the growth inhibition in experiment [1] and in experiment [4] was 97% (active) throughout. Also, the inhibition in experiment [2] is 37%; in experiment [3], -2%. For the same compound, the result in experiment [5], in experiment [6], in experiment [7] and in experiment [8] was inactive.
In the case of `CN(C)C(=O)O[C@@H]1CN[C@H](C#Cc2cc3ncnc(Nc4ccc5c(cnn5Cc5cccc(F)c5)c4)c3s2)C1`, the growth inhibition in experiment [1] is 68% (active); in experiment [4], 97% (active). In addition, the inhibition in experiment [2] is 0%; in experiment [3] it was 7%. The outcome in experiment [5], in experiment [6], in experiment [7] and in experiment [8] was inactive.
For `CCCCCCCc1[nH]c2ccccc2c(=O)c1C`, the values for the growth inhibition in experiment [1] and in experiment [4] were 96% (active) and 97% (active), respectively. Further, the inhibition in experiment [2] is 48%; in experiment [3], 2%. Moreover, the result in experiment [5], in experiment [6], in experiment [7] and in experiment [8] was inactive.
In the case of `CC(C)(C)Nc1cc(C(=O)N[C@@H](Cc2ccccc2)[C@H](O)CNC2CCOCC2)cc(N2CCCCS2(=O)=O)c1`, the growth inhibition in experiment [1] is 98% (active); in experiment [4] it was 99% (active). For the same compound, the inhibition was -5% in experiment [2] and -1% in experiment [3]. Further, the result in experiment [5], in experiment [6], in experiment [7] and in experiment [8] was inactive.
Regarding `COc1ccc2nccc(N3CCN(CCNCc4ccc5c(n4)NC(=O)CS5)CC3)c2c1`, the growth inhibition in experiment [1] was 23%; in experiment [4], 97% (active). Moreover, the results for the inhibition in experiment [2] and in experiment [3] were 18% and -2%, respectively. Besides, the outcome in experiment [5], in experiment [6], in experiment [7] and in experiment [8] was inactive.
For the compound `CCCNCc1ccc(-c2ccc(CN(C(=O)c3nn(-c4ccccc4)nc3C)C3CCOCC3)cc2)nc1`, the growth inhibition in experiment [1] was -6%; in experiment [4], 98% (active). Further, the inhibition in experiment [2] is 14%; in experiment [3], 4%. The result in experiment [5], in experiment [6], in experiment [7] and in experiment [8] was inactive.
`CCCCCCN1CCN(Cc2cccc(NC(=O)c3cccc(OCC)c3)c2)CC1`: the growth inhibition in experiment [1] is 48%; in experiment [4], 85% (active). The inhibition is 65% (active) in experiment [2] and 0% in experiment [3]. In addition, the outcome in experiment [5], in experiment [6], in experiment [7] and in experiment [8] was inactive.
In the case of `CCCN(CCCN(CCCN(CCC)C(C)C)c1cc(C)nc(Nc2ccc(Cl)cc2)n1)C(C)C`, the growth inhibition in experiment [1] is 99% (active); in experiment [4], 102% (active). The results for the inhibition in experiment [2] and in experiment [3] were 39% and 0%, respectively. In addition, the outcome in experiment [5], in experiment [6], in experiment [7] and in experiment [8] was inactive.
Take `Cc1ccc(N/C(N)=N/c2ncccc2OCc2c(F)cccc2Cl)cc1`: the growth inhibition was 54% (active) in experiment [1] and 86% (active) in experiment [4]. Further, the inhibition in experiment [2] is 78% (active); in experiment [3], -2%. The outcome in experiment [5], in experiment [6], in experiment [7] and in experiment [8] was inactive.
